Compounds with a hit are over-represented: about 1.4% of the library has one in this group of screens.
Mtb MbtI inh = MbtI salicylate synthase inhibitors, primary screen, biochemical, fluorescence intensity; P9WFX0; purified MbtI enzyme, fluorescence intensity read-out; inhibition, % (concentration not given with the values); 100,000 compounds, 0.89% hits; AID 493033, 2011; in the data active = inhibition mostly above about 56%, no sharp cut-off; inactive = mostly below about 77%
MenB inh = M. tuberculosis MenB inhibitors, primary screen, biochemical, absorbance; 1,4-dihydroxy-2-naphthoyl-CoA synthase (Mycobacterium tuberculosis (strain ATCC 25618 / …; MenB enzyme assay, absorbance read-out; inhibition, % (test concentration not listed); 100,000 compounds, 0.43% hits; AID 540299, 2011; in the data active = inhibition above about 21%, passing the limit was not always enough
PV pol inh = poliovirus RdRp elongation inhibitors, primary screen, biochemical, fluorescence polarization, total intensity | 150,000 compounds, 0.66% hits | AID 588519, 2011 | % elongation, % (compound at 16.7 µg/mL) | poliovirus polymerase elongation; stronger effect = lower value | Genome polyprotein (Poliovirus type 1 (strain Mahoney)), P03300; in the data active = % elongation below about 90%
Target sequence (P03300 1749-2209 limits assumed): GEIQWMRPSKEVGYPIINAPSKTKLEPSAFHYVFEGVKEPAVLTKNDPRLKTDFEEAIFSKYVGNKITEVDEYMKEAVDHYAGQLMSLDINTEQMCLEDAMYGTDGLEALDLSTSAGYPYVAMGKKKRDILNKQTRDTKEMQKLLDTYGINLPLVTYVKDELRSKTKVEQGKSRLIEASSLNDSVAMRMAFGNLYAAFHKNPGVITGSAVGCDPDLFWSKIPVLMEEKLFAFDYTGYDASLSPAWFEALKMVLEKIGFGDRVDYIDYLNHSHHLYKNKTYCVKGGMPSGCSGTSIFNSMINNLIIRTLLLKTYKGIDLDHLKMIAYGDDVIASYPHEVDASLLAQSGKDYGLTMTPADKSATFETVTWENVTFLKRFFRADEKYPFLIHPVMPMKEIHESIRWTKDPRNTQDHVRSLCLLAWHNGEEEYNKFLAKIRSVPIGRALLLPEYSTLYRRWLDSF
* hit, by the source's call; i = inactive; . = no result given.

SMILES | Mtb MbtI inh | MenB inh | PV pol inh
N#CCc1ccc(NC(=O)C2CCCCC2)cc1 | -2 | -5 | 99
S=C(c1ccc(Cl)cc1)N1CCCCC1 | 39 | -75 | 99
CCc1cccc2c(=O)c(C(=O)N3CCCC3)c[nH]c12 | 17 | 0 | 103
CC(c1ccc(S(N)(=O)=O)cc1)N(C)c1ncnc2sccc12 (centres undefined) | 0 | -8 | 114
Cc1cc(C(=O)Nc2cccc(OC(C)C)c2)c(C)o1 | 0 | -24 | 100
CC(C)(C)OC(=O)NCc1ccc(C(=O)O)cc1 | 0 | -27 | 99
CSc1ccccc1N1C(=O)C=CC1=O | 101* | -5 | 102
O=C(Nc1nccs1)c1ccccc1C(=O)Nc1nccs1 | . | -12 | 101
O=C1N(Cc2ccccc2)c2cccc3cccc(c23)N1Cc1ccccc1 | 42 | -23 | 104
CC(O)c1cccc(NC(=O)C2C3C=CC(C3)C2C(=O)O)c1 (centres undefined) | -7 | -11 | 98
O=C(Cn1c(C(=O)NCC2CCCO2)cc2sccc21)c1ccccc1 (centres undefined) | 3 | 8 | 100
CNC(=O)N(O)c1ccccc1 | -12 | 13 | 102
CCOC(=O)CCN1C(=O)c2ccccc2C1=O | -1 | 1 | 107
O=c1cc(-c2ccccc2)ss1 | 53* | -14 | 82*
Cc1nn(-c2ccccc2)c2sc(C(=O)c3nccn3C)cc12 | -13 | . | 102
O=C(CSc1ccc(Cl)cc1)c1ccco1 | 61* | . | 100
CC(NC(=O)Cn1[nH]c(=O)c2ccccc2c1=O)c1ccc(-n2ccnc2)cc1 (centres undefined) | -4 | -9 | 97
CCC(=O)N/C(N)=N\c1nc(C)c2cc(OC)ccc2n1 | 39 | -4 | 104
Cn1/c(=N\NC(=O)C23CC4CC(CC(C4)C2)C3)sc2ccccc21 | -2 | -21 | 104
CCSc1ccc2nnc(-c3ccc(C)cc3)n2n1 | 9 | -10 | 101
O=C(CSc1nncc(=O)[nH]1)Nc1cccc(Cl)c1 | 73* | -51 | 101
S=c1[nH]nc(Cc2cccc3ccccc23)n1/N=C/c1ccco1 | 65* | -37 | 99
Cc1cc(C)nc(SCC(N)=O)n1 | -11 | 46* | 101
Cc1c(C(=O)N2CCOCC2)oc2c1-c1nn(CC(=O)NCc3cccc(Cl)c3)cc1CC2 | . | . | 111
Cc1ccc(C(=S)N2CCOCC2)cc1 | 97* | 1 | 98
SMILES | Mtb MbtI inh | MenB inh | PV pol inh
COc1ccccc1NC(=O)c1c(C)nc(SCc2ccccc2)c(C#N)c1-c1ccc(C)o1 | 35 | -32 | 110
O=C1CCCC2=C1C1(O)C(=O)c3ccccc3C1(O)O2 (centres undefined) | 14 | -31 | 78*
NC(=O)n1c(CCC(=O)O)nc2sc3c(c2c1=O)CCC3 | 21 | -28 | 85*
CCn1c(=NC(=O)c2ccc(C#N)cc2)sc2cccc(F)c21 | 4 | -14 | 105
CCOC(=O)c1c(NC(=O)c2ccc(Cl)cc2Cl)n[nH]c1N | -4 | 2 | 96
S=C(NCc1ccc2c(c1)OCO2)N(Cc1ccco1)Cc1cccs1 | 60* | -39 | 88*
COc1ccc(-c2nc(C#N)c(NN3CCOCC3)o2)cc1 | 105 | 0 | 101
O=c1[nH]cnc2c1cnn2-c1ccc(C(F)(F)F)cn1 | 41 | . | 99
CCOC(=O)c1c(Nc2ccc(OC)c(Cl)c2)n[nH]c1C | 88* | -56 | 98
NNC(=O)Cc1nn2c(C3CCCCC3)nnc2s1 | 70* | -20 | 99
COc1cccc2c(CCN)c[nH]c12 | . | 6 | 89*
CC(C)OCc1nc2ccccc2n1C | -1 | 2 | 100
Cc1cccn(Cc2c(Cl)cccc2Cl)c1=O | 11 | -11 | 108
O=C(Cn1c(C(=O)NCc2ccco2)cc2sccc21)c1ccccc1 | 12 | 24* | 104
COc1ccc(NC(=O)N(CCN(C)C)Cc2cc3cc(OC)ccc3[nH]c2=O)cc1 | 80 | 34* | 103
O=C1C2SCCN2C(=S)N1c1cccc(C(F)(F)F)c1 (centres undefined) | 70* | 2 | 100
CC(C)(C)SCC(=O)O | -7 | 7 | 84*
CCN(CC)Cc1cc(Nc2ccnc3cc(Cl)ccc23)ccc1O | 24 | -6 | 101
Cc1cc2cc(CNC(=O)C3CCCCC3)ccc2n1C | -10 | -21 | 104
CS(=O)(=O)c1ncc(Cl)c(C(=O)Nc2cccc(Cl)c2)n1 | 81* | 10 | 102
CCC(=O)Nc1nnc2n1CCS2 | . | . | 107
COc1cc2ccc(=O)oc2c(OC2OC(CO)C(O)C(O)C2O)c1O (centres undefined) | . | -36 | 103
Cc1c(-c2nc(-c3ccccc3)no2)nnn1-c1ccc(F)c(Cl)c1 | . | . | 81*
O=C(O)/C=C/C(=O)c1ccccc1 | -8 | -40 | 98
Cc1ccc(NC(=O)Cn2cc(C#N)c3ccccc32)cc1 | 3 | 56* | 102
SMILES | Mtb MbtI inh | MenB inh | PV pol inh
CCCOc1ccccc1C1NC(=S)NC(C)=C1C(=O)OC1CCCC(C)C1 (centres undefined) | . | -32 | 103
FC(F)(F)c1n[nH]c(=S)n1/N=C/c1c[nH]c2ccccc12 | . | -5 | 95
Cc1ccsc1C=Nc1ccc(O)cc1 | 96* | -28 | 100
CCN(CC)C(=O)CCN1C(=O)c2cc(Cl)c(Cl)cc2C1=O | -13 | -25 | 104
O=C(CCNS(=O)(=O)c1ccc2c(c1)OCCO2)NC1CCCc2ccccc21 (centres undefined) | -4 | -11 | 107
COc1cc(C(=O)O)ccc1OC(C)C | 0 | . | 102
CN(C)C(=S)SCC(=O)Nc1ccc(F)cc1 | 38 | -35 | 103
O=C1C(Sc2ccccc2)=C/C(=N/S(=O)(=O)c2cccs2)c2ccccc21 | 92 | -5 | 92
Nc1nc2ccccc2n1CCOc1ccccc1 | 1 | . | 100
Cn1ncc(SCc2ccccc2)c(Cl)c1=O | -3 | -19 | 109
CC(OC(=O)C1=COCCO1)C(=O)Nc1ccccc1C#N (centres undefined) | -6 | -8 | 108
N#CSC(C#N)Cc1ccc(Cl)c(Cl)c1 (centres undefined) | 89* | . | 92
COC(=O)c1c(O)cc(=O)[nH]c1N | -4 | -24 | 99
CC(C)Cn1c(SCc2nnc(-c3cccs3)o2)nc(O)cc1=O | 17 | -165 | 83*
O=C(NC1c2ccccc2Oc2ccccc21)c1cccnc1 | -9 | . | 102
CC(OC(=O)c1cccn1C)C(=O)Nc1ccc(Cl)cc1 (centres undefined) | -4 | -14 | 113
CCCn1c(=S)[nH]c2sc(CC)cc2c1=O | 3 | -10 | 103
O=c1[nH][nH]c(=S)n1CC1CCCO1 (centres undefined) | 83 | -17 | 95
O=C(COC(=O)c1nc(Cl)ccc1Cl)c1ccc2[nH]c(=O)[nH]c2c1 | -6 | -8 | 38*
COC(=O)CSC(=S)N1CCC(C)CC1 | -7 | -56 | 101
CC(=O)N1CCc2cc(C(O)CN3CCN(c4cc(Cl)ccc4C)CC3)ccc21 (centres undefined) | 8 | -8 | 100
CC(C)CCn1c(=O)c2ccccc2n2c(CN(C)CCOc3ccc(Cl)cc3)nnc12 | 2 | 14 | 97
CCCN1CCN(CCCNC(=O)Nc2ccc3c(c2)N(Cc2ccc(C)cc2)C(=O)CS3)CC1 | 1 | 10 | 100
CC(C)N1CCCc2cc(CN)ccc21 | . | 29 | 31
Cc1nc2ccccc2c(=O)n1-c1ccc(C(=O)NC(C)c2ccccn2)cc1 (centres undefined) | 0 | -35 | 34*
COc1ccc(-c2noc(CNC(=O)CC(c3ccccc3)c3ccccc3)n2)cc1 | -6 | -12 | 101
Cc1c(CCNC(=O)c2cc(S(=O)(=O)N(C)C)c(Cl)cc2Cl)c2ccccc2n1C | . | -11 | 89*
